This note sets out measurements from PubChem BioAssay (NCI).

Some test systems named below: HCT-15 colon; HT29 colon; SNB-75 CNS; SNB-19 CNS; U251 CNS; PC-3 prostate; SK-MEL-5 melanoma; UACC-62 melanoma; LOX IMVI melanoma; SK-MEL-28 melanoma; SK-MEL-2 melanoma; EKVX NSCLC; SN12C renal; UO-31 renal; TK-10 renal; ACHN renal; CAKI-1 renal; A498 renal; CCRF-CEM leukemia; MOLT-4 leukemia.
Test in all cases: NCI-60 one-dose screen, 48 h (100 = growth as untreated, 0 = no growth, -100 = all killed)
What all share (settings): 10 µM unless noted

Each structure is given as a SMILES string. Compounds without any hit were thinned out: in the full panel of roughly 83,000, 20% have a hit.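 Step 1: grow cells in 96-well plates. Step 2: add test compound at a single concentration. Step 3: incubate 48 h. Step 4: record percent growth.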 A number with no mark means an inactive call. Calls of active or inactive are those of the source. The calls were made as follows: active = growth percent below 10; inactive = the rest.

In the case of `COc1cc(/C=C2\C(=O)N(Cc3ccc(Cl)cc3)c3ccccc32)cc(OC)c1OC`, the growth in the assay with HCT-15 colon was -37.7% (active); with HT29 colon, 8.97% (active); in the assay with SNB-75 CNS it was 12.5%; in the assay on SNB-19 CNS, 50.3%; in the assay with U251 CNS, 3.6% (active); with PC-3 prostate it was 38.6%. The growth with SK-MEL-5 melanoma is 41.6%; in the assay on UACC-62 melanoma, 22.2%; in the assay with LOX IMVI melanoma, -57.1% (active); in the assay on SK-MEL-28 melanoma, -42.6% (active); in the assay on SK-MEL-2 melanoma, 90.2%; in the assay on EKVX NSCLC, 88.8%. Besides, the growth in the assay with SN12C renal was 24.9%; in the assay with UO-31 renal it was 26.6%; in the assay with TK-10 renal it was 20.5%; in the assay with ACHN renal it was 40.6%; in the assay on CAKI-1 renal, 24.6%; with A498 renal, 26.2%. For the same molecule, the growth with CCRF-CEM leukemia is -3.04% (active); with MOLT-4 leukemia, 8.46% (active).
In the case of `C[C@]12CCc3nc(Nc4cccc(O)c4)sc3C1=CC[C@@H]1[C@@H]2CC[C@]2(C)/C(=N\NC(N)=S)CC[C@@H]12`, the growth was -29% (active) in the assay with HCT-15 colon; 3.21% (active) in the assay on HT29 colon; 1.36% (active) with SNB-75 CNS; 57.9% in the assay on SNB-19 CNS; 11.9% in the assay with U251 CNS; 20.1% in the assay with PC-3 prostate. Moreover, the growth in the assay on SK-MEL-5 melanoma was 36.7%; in the assay with UACC-62 melanoma, 73.1%; with LOX IMVI melanoma, -73.8% (active); in the assay with SK-MEL-28 melanoma, 9.46% (active); in the assay with SK-MEL-2 melanoma, 40.8%; in the assay with EKVX NSCLC, 65.9%. Also, the growth is 30.7% in the assay with SN12C renal; -37.1% (active) in the assay on UO-31 renal; 20.1% in the assay on TK-10 renal; -54.1% (active) in the assay on ACHN renal; 36.4% in the assay with CAKI-1 renal; 97.5% in the assay on A498 renal. The results for the growth in the assay on CCRF-CEM leukemia and in the assay with MOLT-4 leukemia were 1.64% (active) and 5.41% (active), respectively.
On to `COc1cccc(CCC(=O)c2cc3c(N)c(C(=O)Nc4ccccc4)sc3nc2C)c1`, for which the growth in the assay with HCT-15 colon was 17.5%; with HT29 colon, 16.7%; in the assay on SNB-75 CNS, 9.14% (active); with SNB-19 CNS it was 38.5%; in the assay with U251 CNS it was 26.2%; in the assay on PC-3 prostate it was 49.8%. Moreover, the growth in the assay with SK-MEL-5 melanoma was 8.92% (active); in the assay with UACC-62 melanoma it was 28.3%; with LOX IMVI melanoma, 26.4%; with SK-MEL-28 melanoma, 42%; with SK-MEL-2 melanoma it was 42.3%; with EKVX NSCLC, 45.4%. Further, the growth in the assay on SN12C renal was 35%; with UO-31 renal, 34.8%; in the assay on TK-10 renal it was 70.9%; with ACHN renal, 56.3%; in the assay on CAKI-1 renal it was 28.4%; with A498 renal, 9.88% (active). Moreover, the growth is 29.7% in the assay on CCRF-CEM leukemia and 22.2% with MOLT-4 leukemia.
In the case of `S=c1[nH]cccc1-c1nnc2n1Nc1nc3ccccc3cc1CS2`, the growth in the assay on HCT-15 colon was 108%; in the assay with HT29 colon, 106%; in the assay with SNB-75 CNS, 82.8%; with SNB-19 CNS, 94.8%; with U251 CNS, 103%; in the assay on PC-3 prostate it was 107%. Further, the growth in the assay on SK-MEL-5 melanoma is 97.4%; in the assay with UACC-62 melanoma, 91.2%; in the assay on LOX IMVI melanoma it was 98.6%; with SK-MEL-28 melanoma, 111%; with SK-MEL-2 melanoma it was 104%; in the assay with EKVX NSCLC it was 97.1%. Besides, the growth is 98.8% in the assay on SN12C renal; 70.2% in the assay on UO-31 renal; 105% with TK-10 renal; 93.3% in the assay with ACHN renal; 82.8% in the assay with CAKI-1 renal; 111% in the assay on A498 renal. The growth is 105% in the assay on CCRF-CEM leukemia and 104% in the assay on MOLT-4 leukemia.
On to `COc1c(Cl)cc(Cl)c2ccc(C=C3C(=O)N(C)C(=O)N(C)C3=O)nc12`, for which the growth in the assay with HCT-15 colon is 103%; in the assay on HT29 colon, 105%; with SNB-75 CNS, 98.6%; in the assay on SNB-19 CNS, 92%; with U251 CNS, 110%; with PC-3 prostate, 99.4%. For the same molecule, the growth in the assay on SK-MEL-5 melanoma is 101%; in the assay with UACC-62 melanoma, 102%; in the assay on LOX IMVI melanoma, 101%; with SK-MEL-28 melanoma, 109%; with SK-MEL-2 melanoma, 107%; with EKVX NSCLC it was 101%. In addition, the growth in the assay on SN12C renal is 99.3%; with UO-31 renal, 96%; in the assay with TK-10 renal, 102%; in the assay on ACHN renal, 106%; in the assay on CAKI-1 renal it was 95.3%; with A498 renal, 96.8%. Further, the values for the growth in the assay on CCRF-CEM leukemia and with MOLT-4 leukemia were 99.8% and 99.5%, respectively.
`O=C(Nc1nc2ccc(C(=O)N3CCN(c4ccc(Cl)c(Cl)c4)CC3)cc2s1)c1ccc(NCCc2ccccc2)c([N+](=O)[O-])c1`: the growth is 98.3% in the assay with HCT-15 colon; 100% in the assay with HT29 colon; 98.1% in the assay with SNB-75 CNS; 100% in the assay on SNB-19 CNS; 102% in the assay on U251 CNS; 92.4% with PC-3 prostate. The growth is 87.9% in the assay with SK-MEL-5 melanoma; 78.1% in the assay on UACC-62 melanoma; 98.3% with LOX IMVI melanoma; 105% with SK-MEL-28 melanoma; 104% in the assay on SK-MEL-2 melanoma; 95.3% with EKVX NSCLC. For the same molecule, the growth was 93.3% with SN12C renal; 60.7% in the assay with UO-31 renal; 113% with TK-10 renal; 101% with ACHN renal; 87% with CAKI-1 renal; 79.4% in the assay on A498 renal. The growth is 93.6% in the assay on CCRF-CEM leukemia and 95.7% in the assay on MOLT-4 leukemia.
